# Screens: PubChem BioAssay, several laboratories
# Rows were chosen to be rich in hits. Some 2% of all compounds tested hit in one or more screens of this group.
# ARNT TACC3 PPI – disruptors of human ARNT/TACC3 interaction. AlphaScreen His-ARNT PAS-B/GST-TACC3 binding, luminescence; TACC3 fragment carries E629A point mutation. inhibition, % at 9.99 µM. hit rate 0.66% among 390,000;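 active means mean inhibition of replicates at least 50% and at least half of replicates each reaching 50%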;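 further: 0% = complete ARNT plus TACC3 wells and 100% = ARNT alone without TACC3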
# NadD block – blocks S. aureus nicotinate mononucleotide adenylyltransferase; AID 602399; hit rate 0.78% among 360,000; purified NadD enzyme, colorimetric absorbance read-out; inhibition, % at 20 µM; in the data active means inhibition above about 26%
# sPLA2-III inh – Blocks human group III sPLA2 activity; hit rate 0.56% among 370,000; Q9NZ20; AID 743126; inhibition, % at 12.2 µM; QFRET BODIPY PC-A2 liposome hydrolysis, fluorescence;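 active means inhibition above mean plus 3 SD of compounds lying within the high and low control bounds, cut at about 19% in these data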;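 further: 0% = median of test compound wells and 100% = no enzyme DMSO wells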
# Target sequence (Q9NZ20 whole entry, looked up): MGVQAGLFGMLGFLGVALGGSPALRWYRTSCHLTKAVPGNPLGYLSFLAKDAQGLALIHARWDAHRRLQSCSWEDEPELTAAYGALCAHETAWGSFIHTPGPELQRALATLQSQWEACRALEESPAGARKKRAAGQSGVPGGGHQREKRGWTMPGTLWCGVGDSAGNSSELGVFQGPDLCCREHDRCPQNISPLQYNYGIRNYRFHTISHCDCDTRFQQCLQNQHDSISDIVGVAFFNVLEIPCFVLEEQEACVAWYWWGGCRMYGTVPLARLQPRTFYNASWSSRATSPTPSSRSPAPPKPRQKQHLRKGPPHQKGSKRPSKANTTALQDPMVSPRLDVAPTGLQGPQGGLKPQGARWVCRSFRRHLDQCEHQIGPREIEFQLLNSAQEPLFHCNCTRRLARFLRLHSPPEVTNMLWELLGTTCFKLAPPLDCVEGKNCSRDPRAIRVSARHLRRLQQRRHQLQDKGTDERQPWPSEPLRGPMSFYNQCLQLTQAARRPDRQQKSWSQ
# DAGLB inh – blocks human DAGLB lipase activity. Q8NCG7. HEK293T DAGLB membrane lysate, EnzChek fluorogenic substrate. inhibition, % at 5.17 µM. hit rate 0.059% among 340,000; in the data active means inhibition above about 34%;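 further: 0% = enzyme with vehicle and 100% = wells lacking enzyme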
# Neddyl block – inhibitors of human cullin neddylation; P61081+Q13564; TR-FRET cullin neddylation, biochemical; inhibition, % at 25 µM; hit rate 0.58% among 360,000; AID 651699; in the data active means inhibition above about 36%
# NadD inh conf – NadD (S. aureus) inhibition, single concentration confirmation | shares compounds with NadD block | purified S. aureus NadD, colorimetric enzyme assay | inhibition, % at 20 µM | hit rate 13% among 2,000 | AID 624309; in the data active means inhibition mostly above about 42%, no sharp cut-off; inactive means mostly below about 42%
# Active calls of the source: *; . = no result given.
SMILES,ARNT TACC3 PPI,NadD block,sPLA2-III inh,DAGLB inh,Neddyl block,NadD inh conf
COc1ccccc1/C=C/C(=O)NC(=S)Nc1ccc(S(=O)(=O)N(C)c2ccccc2)cc1,-13,34*,-3,2,-3,6
O=C(C1CC1)N1CC[C@H]2[C@H](CO)Nc3ccc(-c4cccc(F)c4)cc3[C@H]21,10,.,.,.,.,.
CC1(C)Cc2c(sc3c2c(=N)n(Cc2ccco2)c(=O)n3Cc2ccc(Cl)cc2)CO1,-8,32*,3,-2,-45,20
Cc1ccc(NC(=O)CSc2nnc(-c3ccco3)o2)cc1,3,-5,0,-6,-2,.
CN(CCC#N)C(=O)COC(=O)c1c2c(nc3ccccc13)/C(=C\c1ccco1)CC2,1,42*,-7,2,-2,58*
Cc1cc(NC(=O)CC(C)C)c(=O)n(Cc2c(F)cccc2Cl)c1,8,-2,-1,-4,6,.
CC(=O)N(C)C[C@@H]1Oc2cc(C3=CCCC3)ccc2S(=O)(=O)N([C@H](C)CO)C[C@H]1C,-2,.,.,.,.,.
O=C(NNC(=S)Nc1ccccc1)c1ccccc1[N+](=O)[O-],5,-2,9,-1,-10,.
O=C(O)/C=C/c1cn(-c2ccccc2)nc1-c1ccc(-c2ccc([N+](=O)[O-])cc2)o1,0,49*,0,2,2,9
O=C(NCCc1ccc(F)cc1)c1cccc2c1C(=O)c1ccc(N3CCC(Cc4ccccc4)CC3)cc1S2(=O)=O,4,28*,.,-9,-72,5
CCCNC(=O)N[C@H]1C=C[C@H](CC(=O)NCCc2ccccc2)O[C@@H]1CO,1,.,.,.,.,.
O=C(Nc1ccccc1F)N[C@@H]1CC[C@H](CCNC(=O)C2CCC2)O[C@H]1CO,-8,.,.,.,.,.
CN1CCN(C2=C(NS(=O)(=O)c3cccs3)C(=O)c3ccccc3C2=O)CC1,-4,-5,2,2,-38,.
COc1ccc(CNC(=O)C[C@@H]2C=C[C@@H](NC(=O)Nc3ccc4c(c3)OCO4)[C@@H](CO)O2)cc1,-5,.,.,.,.,.
O=C(Cc1csc(Nc2nc(=S)[nH]c3ccccc23)n1)NCc1cccc(Cl)c1,-4,32*,-6,3,8,2
Cc1ccc(C)c(N2CCN(c3ccc4cc(S(=O)(=O)N5CCCCC5)ccc4n3)CC2)c1,-8,32*,-2,-2,-21,16
COCC(=O)Nc1ccc2c(c1)C(=O)N(C)C[C@@H](OC)[C@H](C)CN(Cc1cccc(F)c1)[C@@H](C)CO2,-6,.,.,.,.,.
CCN(CC)C(=O)CSc1nc2ccccc2c(=O)n1-c1cccc(OC)c1,-10,-1,0,0,-1,.
COc1ccc(C(=O)N2C[C@H]3[C@@H](c4ccccc42)[C@@H](CO)N3Cc2ccc(Cl)cc2)cc1,3,.,.,.,.,.
Cn1c(SCC(=O)N2c3ccccc3CCc3ccccc32)nnc1-c1cc2ccccc2cc1O,-6,56*,-61,5,-5,52*
O=C(O)c1cccc(Nc2nc3ccccc3nc2NS(=O)(=O)c2ccccc2)c1,7,4,-12,6,31,.
CC(C)NC(=O)Nc1ccc2c(c1)CC(=O)N([C@@H](C)CO)C[C@@H](C)[C@@H](CN(C)C(=O)NC(C)C)O2,-2,.,.,.,.,.
CCCNC(=O)Nc1ccc2c(c1)OC[C@H](C)N(CCC)C[C@@H](C)[C@@H](OC)CN(C)C2=O,-4,.,.,.,.,.
CCOc1ccc(CCN2C(=S)N([C@@H](CC(C)C)CN3CCC[C@@H]3CN3C(=S)NC[C@@H]3Cc3ccccc3)C[C@@H]2Cc2ccc(O)cc2)cc1,.,36*,-8,.,-2,1
CCn1c2ccccc2c2cc(NC(=O)CSc3nccc(=O)[nH]3)ccc21,2,41*,-12,2,5,50*
SMILES,ARNT TACC3 PPI,NadD block,sPLA2-III inh,DAGLB inh,Neddyl block,NadD inh conf
Cc1ccc(-c2csc(N3CCN(S(=O)(=O)c4ccc5c(c4)NC(=O)CO5)CC3)n2)cc1,-1,39*,-2,-2,7,8
N#Cc1c(-c2ccccc2)c(-c2ccccc2)nn(CC(=O)NNC(=O)Nc2ccc(Cl)c(Cl)c2)c1=O,-1,51*,-23,7,-11,44
CCOc1ccccc1N1CCN(S(=O)(=O)c2ccc3c4c(cccc24)C(=O)N3)CC1,-11,30*,-18,3,9,30
N#CC1=C(S)N=C(N)C(c2nc(-c3ccccc3)cs2)C12CCCCC2 (configuration not stated),15,52*,-4,5,-4,75*
N#CCC(=O)Nc1ccc(C(=O)OCC(=O)Nc2ccc3ccccc3c2)cc1,.,46*,-45,2,5,40
O=C(C[C@@H]1CC[C@H]2[C@@H](COC[C@@H](O)CN2Cc2ccc3c(c2)OCO3)O1)Nc1ccc(-c2ccccc2)cc1,3,.,.,.,.,.
C=CCn1c(=O)/c(=C/c2ccc(C)o2)s/c1=C(/C#N)C(=O)c1ccccc1,7,30*,-2,-4,-7,3
CCn1c2ccccc2c2cc(NC(=O)COC(=O)c3ccc(NC(=O)CC#N)cc3)ccc21,-1,64*,-6,7,7,40
COc1ccccc1NC(=O)C/C(N)=N/OCC(=O)Nc1cccc(Cl)c1,1,1,6,-4,3,.
CCOC(=O)c1ccc2c(c1)nc(SC/C(O)=C(\C#N)c1nc3ccccc3[nH]1)n2CC,-7,33*,10,-2,-11,15
COCC(=O)N1C[C@@H](C)[C@@H](OC)CN(C)C(=O)c2ccc(NC(=O)c3ccccc3)cc2OC[C@H]1C,-5,.,.,.,.,.
O=C(Cn1nc(-c2ccccc2)c2ccccc2c1=O)Nc1ccc(F)cc1,-6,-6,6,-1,-24,.
O=c1oc2ccccc2cc1-c1csc(Nc2nc3c(F)cccc3s2)n1,3,57*,2,2,12,1
COc1ccc2c(c1)N(C)/C(=C1/SC(=NCc3ccccc3)N(c3ccccc3)C1=O)S2,18,31*,-4,-4,-12,17
Nc1[nH]c(C(=O)c2ccccc2)c(-c2ccccc2Br)c1C(=O)NCc1ccc(-c2ccccc2)cc1,.,36*,-1,.,-11,50*
CNC(=O)NC(=O)C(C)OC(=O)c1c2c(nc3ccccc13)/C(=C/c1cccs1)CC2 (configuration not stated),-6,33*,-16,2,45*,20
